Experiment [1] concerns IL-6-GFP PC-9GR. In words: cell viability (CCK-8 OD) relative to DMSO control (fraction of control); higher = more viable cells. The following applies: compound concentration: 10 uM; treatment time: 48 h. Put shortly:
(§1)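 PC-9 and PC-9GR lung cancer cells carrying a lentiviral construct that overexpresses IL-6-GFP were seeded in 96-well plates at 3000 cells/well. Every compound in a purchased 510-compound library was applied at a final 10 μM for 48 h, and a parallel set of plates was kept for GFP imaging. Cell viability was read by CCK-8 absorbance, taking each well's optical density as a ratio to the vehicle control well. Two independent replicates were run.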

Experiment [2] concerns IL-6-GFP PC-9. The description is as above. The following applies: compound concentration: 10 uM; treatment time: 48 h. Put shortly:
as §1

SMILES strings stand for the structures. ± gives the standard deviation of the averaged measurements.

For the molecule `O=C(O)CCC(=O)c1ccc(-c2ccccc2)cc1` [Fenbufen], the values for the cell viability in experiment [1] and in experiment [2] were 1 ± 0.06 and 1.08 ± 0.12, respectively.
For `Cc1oncc1C(=O)Nc1ccc(C(F)(F)F)cc1` [Leflunomide] the same measures were 1.1 ± 0.067 and 0.683 ± 0.21.
Turning to `CN(C)c1nc(N(C)C)nc(N(C)C)n1` [Altretamine], the cell viability was determined as 1.25 ± 0.047 in experiment [1] and 1.06 ± 0.036 in experiment [2].
Consider `CCCCCCCCCCCC1=C(O)C(=O)C=C(O)C1=O` [Embelin], for which the cell viability worked out at 0.858 ± 0.075 in experiment [1] and 1.12 ± 0.44 in experiment [2].
With `O=C(O)CCCN1CCC(OC(c2ccc(Cl)cc2)c2ccccn2)CC1.O=S(=O)(O)c1ccccc1` (centres undefined) [Bepotastine Besilate], the cell viability amounted to 0.9937 ± 0.0023 in experiment [1] and 0.84 ± 0.015 in experiment [2].
In the case of `CCCCCCCCc1ccc(CCC(N)(CO)CO)cc1` [Fingolimod], the cell viability in experiment [1] is 0.513 ± 0.18; in experiment [2] it was 0.924 ± 0.37.
Consider `CC(CCC(=O)NCCS(=O)(=O)O)C1CCC2C3C(O)CC4CC(O)CCC4(C)C3CCC12C` (centres undefined) [Tauroursodeoxycholic Acid (TUDCA)], for which the cell viability in experiment [1] worked out at 1.2 ± 0.37; in experiment [2], 1.24 ± 0.23.
With `CN1CCN(c2ccc(C(=O)Nc3n[nH]c4ccc(Cc5cc(F)cc(F)c5)cc34)c(NC3CCOCC3)c2)CC1` [Entrectinib (RXDX-101)], the results for the cell viability in experiment [1] and in experiment [2] were 0.164 ± 0.14 and 0.515 ± 0.14, respectively.
For `CC(Cn1ccc(-c2ccc(C#N)c(Cl)c2)n1)NC(=O)c1cc(C(C)O)[nH]n1` (centres undefined) [Darolutamide (ODM-201)], the cell viability in experiment [1] was 0.858 ± 0.18; in experiment [2] it was 0.962 ± 0.21.
For `NC(CC(=O)N1CCn2c(nnc2C(F)(F)F)C1)Cc1cc(F)c(F)cc1F` (centres undefined) [Sitagliptin] the same measures were 1.62 ± 0.63 and 1.14 ± 0.12.
For the molecule `CNCc1ccc(-c2[nH]c3cc(F)cc4c3c2CCNC4=O)cc1.O=P(O)(O)O`, the cell viability was found to be 0.93 ± 0.16 in experiment [1] and 1.05 ± 0.15 in experiment [2].
For `CC1(C)CCC(CN2CCN(c3ccc(C(=O)NS(=O)(=O)c4ccc(NCC5CCOCC5)c([N+](=O)[O-])c4)c(Oc4cnc5[nH]ccc5c4)c3)CC2)=C(c2ccc(Cl)cc2)C1` [Venetoclax (ABT-199, GDC-0199)] the same measures were 0.907 ± 0.17 and 1.03 ± 0.15.
For `Nc1nc(F)nc2c1ncn2C1OC(CO)C(O)C1O` (centres undefined) [Fludarabine] the same measures were 0.214 ± 0.12 and 0.232 ± 0.026.
Regarding `CS(=O)(=O)O.Cc1ccc(NC(=O)c2ccc(CN3CCN(C)CC3)cc2)cc1Nc1nccc(-c2cccnc2)n1` [Imatinib Mesylate (STI571)], the cell viability in experiment [1] came out at 1.26 ± 0.07; in experiment [2] it was 1.1 ± 0.1.
For `COc1nc2ccc(Br)cc2cc1C(c1ccccc1)C(O)(CCN(C)C)c1cccc2ccccc12` (centres undefined) [Bedaquiline] the same measures were 0.849 ± 0.0096 and 0.85 ± 0.17.
For `COc1c(-c2ccc3cc(NS(C)(=O)=O)ccc3c2)cc(-n2ccc(=O)[nH]c2=O)cc1C(C)(C)C` [Dasabuvir(ABT-333)] the same measures were 0.7838 ± 0.0059 and 0.9253 ± 0.0086.
As for `CN1C(C(=O)Nc2ccccn2)=C(O)c2sc(Cl)cc2S1(=O)=O` [Lornoxicam], the cell viability amounted to 0.71 ± 0.3 in experiment [1] and 1.1 ± 0.23 in experiment [2].
With `OCC1OC(OCC2OC(O)C(O)C(OC3OC(CO)C(O)C(OC4OC(CO)C(O)C(OC5OC(COC6OC(CO)C(O)C(O)C6O)C(O)C(OC6OC(CO)C(O)C(O)C6O)C5O)C4O)C3O)C2O)C(O)C(O)C1O` (centres undefined) [Lentinan], the values for the cell viability in experiment [1] and in experiment [2] were 0.121 ± 0.32 and 1.276 ± 0.0043, respectively.
As to `CCN(CC)CCNC(=O)c1c(C)[nH]c(/C=C2\C(=O)Nc3ccc(F)cc32)c1C.O=C(O)CC(O)C(=O)O` [Sunitinib Malate], the values for the cell viability in experiment [1] and in experiment [2] were 1.01 ± 0.063 and 0.453 ± 0.52, respectively.
As for `O=C([O-])Cc1ccccc1Nc1c(Cl)cccc1Cl.[Na+]` [Diclofenac Sodium], the cell viability is 1.3 ± 0.039 in experiment [1] and 1.09 ± 0.084 in experiment [2].
For the molecule `Cn1c(=O)cc(N2CCCC(N)C2)n(Cc2cc(F)ccc2C#N)c1=O` (centres undefined) [Trelagliptin], the cell viability in experiment [1] was 1.09 ± 0.15; in experiment [2], 1.33 ± 0.49.
In the case of `CC1(C(=O)O)CCC2(C)CCC3(C)C(=CC(=O)C4C5(C)CCC(OC6OC(C(=O)O)C(O)C(O)C6OC6OC(C(=O)O)C(O)C(O)C6O)C(C)(C)C5CCC43C)C2C1.N.N` (centres undefined) [Diammonium Glycyrrhizinate], the results for the cell viability in experiment [1] and in experiment [2] were 1.11 ± 0.22 and 1.19 ± 0.07, respectively.
`COc1cc2c(cc1OC)C1CC(OC(=O)C(N)C(C)C)C(CC(C)C)CN1CC2.Cc1ccc(S(=O)(=O)O)cc1.Cc1ccc(S(=O)(=O)O)cc1` (centres undefined) [Valbenazine tosylate]: the results for the cell viability in experiment [1] and in experiment [2] were 0.833 ± 0.14 and 1.01 ± 0.084, respectively.
Take `O=c1c(-c2ccc(O)cc2)coc2cc(O)cc(O)c12` [Genistein]: the results for the cell viability in experiment [1] and in experiment [2] were 0.975 ± 0.05 and 0.58 ± 0.32, respectively.
For the molecule `COc1ccc(S(=O)(=O)N(C(C)=O)c2ccccc2/C=C/c2cc[n+]([O-])cc2)cc1`, the cell viability in experiment [1] turned out to be 0.674 ± 0.091; in experiment [2], 0.753 ± 0.018.
On to `COc1ccc2cc1Oc1ccc(cc1)CC1c3c(cc4c(c3Oc3cc5c(cc3OC)CCN(C)C5C2)OCO4)CCN1C` (centres undefined) [Cepharanthine], for which the cell viability in experiment [1] worked out at 0.8242 ± 0.0069; in experiment [2], 0.73 ± 0.15.
`Cc1c(Cl)cccc1Nc1ncccc1C(=O)O` [Clonixin]: the results for the cell viability in experiment [1] and in experiment [2] were 0.814 ± 0.24 and 1.08 ± 0.027, respectively.
With `CC1CCC2(C(=O)OC3OC(COC4OC(CO)C(OC5OC(C)C(O)C(O)C5O)C(O)C4O)C(O)C(O)C3O)CCC3(C)C(=CCC4C5(C)CC(O)C(O)C(C)(CO)C5CCC43C)C2C1C` (centres undefined) [Asiaticoside], the cell viability in experiment [1] was determined as 1.06 ± 0.2; in experiment [2] it was 1.17 ± 0.021.
On to `O=C(O)c1cc(O)c(O)c(O)c1` [Gallic acid], for which the cell viability in experiment [1] came out at 0.792 ± 0.22; in experiment [2] it was 0.369 ± 0.14.
As to `CC#CC(=O)N1CCCC1c1nc(-c2ccc(C(=O)Nc3ccccn3)cc2)c2c(N)nccn12` (centres undefined) [Acalabrutinib (ACP-196)], the figures for the cell viability in experiment [1] and in experiment [2] were 1.04 ± 0.36 and 0.78 ± 0.084, respectively.
For the molecule `Cc1cc(Nc2ncc(Cl)c(Nc3ccccc3S(=O)(=O)C(C)C)n2)c(OC(C)C)cc1C1CCNCC1` [Ceritinib (LDK378)], the cell viability in experiment [1] came to 0.091 ± 0.015; in experiment [2] it was 0.0667 ± 0.041.
For the molecule `COc1ccc(-c2cc(=S)ss2)cc1` [Anethole trithione], the cell viability worked out at 0.868 ± 0.15 in experiment [1] and 1.17 ± 0.031 in experiment [2].
